Measurements as given in PubChem BioAssay (NCATS).
Inconclusive results are not listed. Calls of active or inactive are those of the source. Unless noted, calls come from the whole dose curve; as a rule, active = well fitted curve in the direction sought with a large enough effect; inconclusive = small, poorly fitted or top-dose-only effect, or another doubt; inactive = no such curve, though single readings can be large; an effect the other way counts as inactive or inconclusive.

Legend:
[1] = Inducers of the Endoplasmic Reticulum Stress Response (ERSR) in human glioma: Validation (AID 504836); settings: human glioma cells, ER stress response reporter; series mostly up to 38.3 µM
How it was run: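 Stably transfected U87-MG human glioma cells carrying a GRP78-based luminescent sensor were seeded at 1000 cells/well, pin-dosed with compounds and incubated 16 h. Luciferase reagent was then added, and end-point luminescence was read after 10 min at room temperature.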

[2] = qHTS for Inhibitors of the Functional Ribonucleoprotein Complex (vRNP) of Lassa (LASV) Arenavirus: LASV Primary Screen - GLuc reporter signal (AID 1347082; calls by dose curve; tested in HEK293 reporter line; note: nearly all actives have a fitted effect of over 60% in size); settings: LASV minigenome vRNP, Gaussia luciferase reporter; series mostly up to 57.5 µM
[3] = qHTS for Inhibitors of the Functional Ribonucleoprotein Complex (vRNP) of Lassa (LASV) Arenavirus: Viability assay - alamar blue signal for LASV Primary Screen (AID 1347083; calls by dose curve; tested in HEK293 reporter line; note: nearly all actives have a fitted effect of over 80% in size); settings: cell viability, alamar blue fluorescence (LASV minigenome counter-screen); series mostly up to 57.5 µM
[4] = qHTS for Inhibitors of the Functional Ribonucleoprotein Complex (vRNP) of Lymphocytic Choriomeningitis Arenaviruses (LCMV): Viability assay - alamar blue signal for LCMV Primary Screen (AID 1347085; calls by dose curve; tested in HEK293 reporter line; note: nearly all actives have a fitted effect of over 80% in size); settings: alamar blue viability counter-screen, LCMV vRNP screen cells; series mostly up to 57.5 µM
[5] = target: Nucleoprotein (Lymphocytic choriomeningitis virus (strain Armstrong)) (UniProt P09992); assay: qHTS for Inhibitors of the Functional Ribonucleoprotein Complex (vRNP) of Lymphocytic Choriomeningitis Arenaviruses (LCMV): LCMV Primary Screen - GLuc reporter signal (AID 1347086; calls by dose curve; note: nearly all actives have a fitted effect of over 70% in size); settings: LCMV minigenome vRNP cell assay, Gaussia luciferase reporter; series mostly up to 57.5 µM
[6] = target: Ubiquitin carboxyl-terminal hydrolase 1 (Homo sapiens) (UniProt O94782); assay: Inhibitors of USP1/UAF1: Pilot qHTS (AID 504865); settings: purified USP1/UAF1, Ub-rhodamine cleavage fluorescence; series mostly up to 114 µM;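 note: rhodamine fluorescence freed from ubiquitin-rhodamine substrate followed over time; top concentration of the series differs between compounds; nearly all actives have a fitted effect of over 35% in size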
How it was run: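 In 50mM HEPES pH 7.8 containing 0.5mM EDTA, 1mM TCEP, 0.1 mg/ml BSA and 0.01% Tween-20, 1nM USP1/UAF1 is exposed to compound for 15 min, then Ub-Rho (150nM final) is added and fluorescence is read over time.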

[7] = target: Arylsulfatase A (Homo sapiens) (UniProt P15289); assay: qHTS screen for enhancers of Arylsulfatase A (ASA1): LOPAC Validation Assay (AID 720538); settings: ASA enzyme activity, LOPAC qHTS enhancer assay; series mostly up to 57.5 µM
How it was run: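 MLD patient fibroblasts (SV40, ASA-I179S), 1536-well; adhere 6 hrs; cpd 48h, 37 degree C, 5% CO2; pNCS 0.5mM final in lysis buffer, 14h RT; stop 1N NaOH final; fluor. Ex525/Em598.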

[8] = target: Alpha-galactosidase (Coffea arabica) (UniProt Q42656); assay: Counterscreen for Glucocerebrosidase Inhibitors: qHTS Assay for Coffee Bean alpha-Galactosidase at pH 4.5 (AID 957); settings: purified coffee bean alpha-galactosidase, fluorogenic substrate; series mostly up to 76.9 µM
How it was run: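 Coffee bean enzyme (2 nM) with 80 uM 4-methylumbelliferyl alpha-D-galactopyranoside in 50 mM citric acid, 0.005% Tween-20, pH 4.5, 20 min at room temperature; compounds 0.7 nM–77 uM. Stopped at pH 10, fluorescence 365/440 nm; AC50 from Hill fits.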

[9] = target: Alpha-galactosidase (Coffea arabica) (UniProt Q42656); assay: Counterscreen for Glucocerebrosidase Inhibitors: qHTS Assay for Coffee Bean alpha-Galactosidase at pH 5.9 (AID 998); settings: coffee bean alpha-galactosidase enzyme assay; series mostly up to 76.9 µM
How it was run: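 Green coffee bean enzyme (2 nM final) was incubated with compounds (0.7 nM–77 uM) and 4-methylumbelliferyl alpha-D-galactopyranoside (80 uM) in citrate buffer pH 5.9, 20 min at room temperature. High-pH stop; fluorescence 365/440 nm; AC50 from Hill fits.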

Measured: Potency

Ubiquitin carboxyl-terminal hydrolase 1 (Homo sapiens), sequence (O94782 whole entry, looked up): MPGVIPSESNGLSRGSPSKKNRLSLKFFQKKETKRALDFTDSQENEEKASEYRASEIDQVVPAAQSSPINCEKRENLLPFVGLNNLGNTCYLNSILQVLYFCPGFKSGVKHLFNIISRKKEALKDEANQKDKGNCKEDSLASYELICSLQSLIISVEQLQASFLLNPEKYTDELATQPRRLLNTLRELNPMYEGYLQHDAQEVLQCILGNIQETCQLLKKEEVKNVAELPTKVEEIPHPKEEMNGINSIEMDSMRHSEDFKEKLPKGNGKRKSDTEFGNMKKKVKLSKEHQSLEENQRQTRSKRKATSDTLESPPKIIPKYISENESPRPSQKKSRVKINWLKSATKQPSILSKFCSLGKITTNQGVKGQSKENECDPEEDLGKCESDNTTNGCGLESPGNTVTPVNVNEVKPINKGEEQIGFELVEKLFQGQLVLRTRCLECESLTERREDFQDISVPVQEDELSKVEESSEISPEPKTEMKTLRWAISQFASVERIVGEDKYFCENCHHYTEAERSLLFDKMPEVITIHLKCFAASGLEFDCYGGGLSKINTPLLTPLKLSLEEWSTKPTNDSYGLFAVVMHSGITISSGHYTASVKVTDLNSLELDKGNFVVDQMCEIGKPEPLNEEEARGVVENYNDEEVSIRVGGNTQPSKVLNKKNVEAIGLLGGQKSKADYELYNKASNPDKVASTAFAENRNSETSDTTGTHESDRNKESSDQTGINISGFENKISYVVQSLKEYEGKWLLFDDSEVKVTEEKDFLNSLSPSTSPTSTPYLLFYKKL
Alpha-galactosidase (Coffea arabica), sequence (Q42656 whole entry, looked up): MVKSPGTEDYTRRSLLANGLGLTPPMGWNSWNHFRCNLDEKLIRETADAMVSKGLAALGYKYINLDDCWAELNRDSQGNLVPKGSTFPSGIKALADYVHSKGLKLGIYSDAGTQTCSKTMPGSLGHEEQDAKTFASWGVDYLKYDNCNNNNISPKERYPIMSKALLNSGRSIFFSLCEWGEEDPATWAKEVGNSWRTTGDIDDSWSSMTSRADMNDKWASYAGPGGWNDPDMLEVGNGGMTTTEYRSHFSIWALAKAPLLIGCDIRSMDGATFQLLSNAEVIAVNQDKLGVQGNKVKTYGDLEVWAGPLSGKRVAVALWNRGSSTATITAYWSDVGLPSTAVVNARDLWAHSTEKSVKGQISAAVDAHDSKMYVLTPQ
Arylsulfatase A (Homo sapiens), sequence (P15289 whole entry, looked up): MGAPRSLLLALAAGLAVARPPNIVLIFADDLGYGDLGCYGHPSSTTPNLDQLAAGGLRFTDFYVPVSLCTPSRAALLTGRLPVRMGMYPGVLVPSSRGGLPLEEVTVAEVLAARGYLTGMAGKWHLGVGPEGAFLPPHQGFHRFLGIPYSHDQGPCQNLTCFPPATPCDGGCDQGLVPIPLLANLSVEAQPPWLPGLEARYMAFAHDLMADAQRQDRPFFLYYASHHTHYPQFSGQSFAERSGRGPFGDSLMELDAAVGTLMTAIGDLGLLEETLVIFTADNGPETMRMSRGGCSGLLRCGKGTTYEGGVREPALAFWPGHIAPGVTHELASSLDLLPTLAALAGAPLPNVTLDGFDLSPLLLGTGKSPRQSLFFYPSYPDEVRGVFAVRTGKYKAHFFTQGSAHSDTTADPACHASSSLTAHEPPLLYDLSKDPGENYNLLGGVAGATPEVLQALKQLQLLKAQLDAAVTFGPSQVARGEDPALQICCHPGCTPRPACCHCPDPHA
Nucleoprotein (Lymphocytic choriomeningitis virus (strain Armstrong)), sequence (P09992 whole entry, looked up): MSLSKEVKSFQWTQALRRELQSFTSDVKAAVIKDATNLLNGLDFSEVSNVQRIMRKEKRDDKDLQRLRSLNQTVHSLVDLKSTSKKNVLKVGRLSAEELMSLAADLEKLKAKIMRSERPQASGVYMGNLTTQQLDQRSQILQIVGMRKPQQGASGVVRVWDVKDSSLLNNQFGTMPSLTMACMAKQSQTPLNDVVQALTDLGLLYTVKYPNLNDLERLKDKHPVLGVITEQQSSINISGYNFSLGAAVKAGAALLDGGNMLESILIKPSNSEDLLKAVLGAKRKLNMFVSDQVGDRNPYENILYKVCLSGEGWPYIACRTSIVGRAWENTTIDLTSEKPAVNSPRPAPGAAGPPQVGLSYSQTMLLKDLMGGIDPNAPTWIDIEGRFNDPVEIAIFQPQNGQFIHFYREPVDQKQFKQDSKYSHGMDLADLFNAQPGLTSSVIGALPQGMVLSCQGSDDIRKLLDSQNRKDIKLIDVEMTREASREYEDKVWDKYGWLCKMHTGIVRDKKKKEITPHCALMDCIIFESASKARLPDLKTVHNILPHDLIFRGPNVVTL

CCc1c(C(=O)NCCc2ccc(N3CCCCC3)cc2)[nH]c2ccc(Cl)cc12
inactive: [1] | [2] | [3] | [4] | [5]

Nc1ncnc2c1ncn2[C@@H]1O[C@H](COP(=O)(O)OP(=O)(O)OP(=O)(O)OP(=O)(O)OC[C@@H]2O[C@H](n3cnc4c(N)ncnc43)[C@@H](O)[C@H]2O)[C@@H](O)[C@H]1O
inactive: [1] | [2] | [3] | [4] | [5]

CSc1nc(N)c2ncn([C@@H]3O[C@H](COP(=O)(O)OP(=O)(O)O)C(O)[C@H]3O)c2n1 (stereo not given in full)
inactive: [1] | [2] | [3] | [4] | [5]

CC(N)(Cc1ccc(O)cc1)C(=O)O (stereo not given)
inactive: [1] | [2] | [3] | [4] | [5]

Clc1ccc(N2CCN(Cc3cc4ccccn4n3)CC2)cc1
inactive: [1] | [2] | [3] | [4] | [5]

C[C@H]1O[C@@H](n2cc(F)c(=O)[nH]c2=O)[C@H](O)[C@H]1O
inactive: [1] | [2] | [3] | [4] | [5]

CNC(=O)[C@H]1O[C@@H](n2cnc3c(NCc4ccc(N)cc4)ncnc32)[C@H](O)[C@@H]1O
inactive: [1] | [2] | [3] | [4] | [5]

COc1ccc2c(c1)CCC1C2CC[C@@]2(C)C1CC[C@@H]2NCCCCCCN1C(=O)CCC1=O (stereo not given in full)
inactive: [1] | [2] | [3] | [4] | [5]

O=[N+]([O-])c1ccc(CSc2ncnc3c2ncn3[C@@H]2O[C@H](CO)[C@@H](O)[C@H]2O)cc1
inactive: [1] | [2] | [3] | [4] | [5]

CC(C)(C)[C@]1(O)CCN2C[C@H]3c4ccccc4CCc4cccc(c43)[C@@H]2C1
inactive: [1] | [2] | [3] | [4] | [5]

CCc1ccc2c(-c3cccc(Cl)c3)nc(=O)n(CC)c2n1
inactive: [1] | [2] | [3] | [4] | [5]

N[C@@H](CCC(=O)N[C@H](CSN=O)C(=O)NCC(=O)O)C(=O)O
inactive: [1] | [2] | [3] | [4] | [5]

Cc1nn(-c2ccccc2)c(C)c1/C=N/N1CCN(Cc2ccccc2)CC1
inactive: [1] | [2] | [3] | [4] | [5]

CC1CC2C3CCC4=CC(=O)C=C[C@]4(C)[C@@]3(F)[C@@H](O)C[C@]2(C)[C@@]1(O)C(=O)CO (stereo not given in full)
inactive: [1] | [2] | [3] | [4] | [5]

OC[C@H]1O[C@@H](n2cnc3c(Nc4ccccc4)ncnc32)[C@H](O)[C@@H]1O
inactive: [1] | [2] | [3] | [4] | [5]

O=c1[nH]c(=S)[nH]c(-c2ccccc2)c1Cc1c(O)ccc2ccccc12
inactive: [1] | [2] | [3] | [4] | [5]

CC(=O)SC1CC2=CC(=O)CC[C@]2(C)C2CC[C@@]3(C)C(CC[C@@]34CCC(=O)O4)C12 (stereo not given in full)
inactive: [1] | [2] | [3] | [4] | [5]

O=c1ccn([C@@H]2O[C@H](COP(=O)(O)OP(=O)(O)O)[C@@H](O)[C@H]2O)c(=O)[nH]1
inactive: [1] | [2] | [3] | [4] | [5]

O=C1NC(=O)/C(=C/c2ccc3c(c2)OC(F)(F)O3)S1
inactive: [1] | [2] | [3] | [4] | [5]

C=CC(C)=C[C@@]1(C)SC(=O)C(C)=C1O
inactive: [1] | [2] | [3] | [4] | [5]

COC(=O)C1=CO[C@@H](O)[C@@H]2C(CO)=CC[C@H]12
inactive: [1] | [2] | [3] | [4] | [5]

COc1cccc2c1[C@@H]1CN(CCCCn3c(=O)[nH]c4c(sc5ncc(-c6ccccc6)nc54)c3=O)C[C@@H]1CO2
inactive: [1] | [2] | [3] | [4] | [5]

NC(=S)NCCC[C@H](N)C(=O)O
inactive: [1] | [2] | [3] | [4] | [5]

CCN(CC)CCNC(=O)c1ccc(NS(C)(=O)=O)cc1
inactive: [1] | [2] | [3] | [4] | [5]

CCCC1(C)C(C#N)(C#N)C1(C#N)C#N
inactive: [1] | [2] | [3] | [4] | [5]

O=C(O)CCC/C=C\C[C@@H]1[C@@H](/C=C/[C@H](O)C2Cc3ccccc3C2)[C@@H](F)C[C@@H]1O
inactive: [1] | [2] | [3] | [4] | [5]

N[C@H](C(=O)O)[C@H](Cc1ccccc1)C(=O)O
inactive: [1] | [2] | [3] | [4] | [5]

CC(COc1ccc(/C=C/c2ccccc2)cc1)[N+](C)(C)C (stereo not given)
inactive: [1] | [2] | [3] | [4] | [5]

c1ccc2c(c1)CCC[C@H]2Nc1nc2ccccc2[nH]1
inactive: [1] | [2] | [3] | [4] | [5]

CCCn1c(=O)c(C)cn2nc(N)nc12
inactive: [1] | [2] | [3] | [4] | [5]

COc1ccc(CCn2nnnc2C2(c3ccc(C)cc3)CC2)cc1
inactive: [1] | [2] | [3] | [4] | [5]

CC(=O)O[C@H]1C[C@@H]2CC[C@@H]3[C@H](CC[C@@]4(C)[C@H]3C[C@H]([N+]3(C)CCCCC3)[C@@H]4OC(C)=O)[C@@]2(C)C[C@@H]1[N+]1(C)CCCCC1
not listed: [8] | [9]
inactive: all other assays above

C=CC(=O)c1ccc(CCCCCC)cc1
inactive: [1] | [2] | [3] | [4] | [5]

C=C1C[C@@]23CC[C@H]4[C@@](C)(CCC[C@@]4(C)C(=O)O)[C@@H]2CC[C@]1(O)C3
inactive: [1] | [2] | [3] | [4] | [5]

C[N+](C)(C)CCOP(=O)(O)OP(=O)([O-])OC[C@H]1O[C@@H](n2ccc(N)nc2=O)[C@H](O)[C@@H]1O
inactive: [1] | [2] | [3] | [4] | [5]

CN1Cc2sccc2C(c2ccc(O)c(O)c2)C1 (stereo not given)
inactive: [1] | [2] | [3] | [4] | [5]

NCCNC(=O)c1ncsc1-c1cccc(F)c1
not listed: [6] | [7]
inactive: all other assays above

Oc1cc2c(c(Cl)c1O)CCNCC2c1ccccc1 (stereo not given)
inactive: [1] | [2] | [3] | [4] | [5]

Nc1nc(SCc2ccc([N+](=O)[O-])cc2)c2ncn([C@@H]3O[C@H](CO)[C@@H](O)[C@H]3O)c2n1
inactive: [1] | [2] | [3] | [4] | [5]

NCC1OC(O[C@H]2[C@H](O)[C@@H](OC3C(O)C(N)CC(N)C3OC3OC(CO)C(O)C(O)C3N)O[C@@H]2CO)C(N)C(O)C1O (stereo not given in full)
not listed: [8] | [9]
inactive: all other assays above

CO/S(=N\S(=O)(=O)c1ccc(Cl)cc1)c1ccc([N+](=O)[O-])cc1 (stereo not given)
inactive: [1] | [2] | [3] | [4] | [5]

Nc1ncnc2c1c(I)cn2[C@@H]1C[C@H](N)[C@@H](O)[C@H]1O
inactive: [1] | [2] | [3] | [4] | [5]

Cc1nc2n(c(=O)c1CCN1CCC(c3noc4cc(F)ccc34)CC1)CCCC2O (stereo not given)
inactive: [1] | [2] | [3] | [4] | [5]

CN1CC(O)C(O)C(O)C1CO (stereo not given)
inactive: [1] | [2] | [3] | [4] | [5]

NC(=S)c1ccc[n+]([C@@H]2O[C@@H](COP(=O)([O-])OP(=O)(O)OC[C@H]3O[C@@H](n4cnc5c(N)ncnc54)[C@H](OP(=O)(O)O)[C@@H]3O)C(O)C2O)c1 (stereo not given in full)
inactive: [1] | [2] | [3] | [4] | [5]

Nc1nc(Cl)nc2c1ncn2[C@@H]1O[C@H](CO)[C@@H](O)[C@H]1O
inactive: [1] | [2] | [3] | [4] | [5]

O=C1/C(=C/c2ccsc2)CC/C1=C\c1cccs1
inactive: [1] | [2] | [3] | [4] | [5]

CN1C2CC(OC(=O)[C@H](CO)c3ccccc3)CC1C1OC12 (stereo not given in full)
not listed: [7] | [8] | [9]
inactive: all other assays above

CSc1nc(N)c2ncn([C@@H]3O[C@H](COP(=O)(O)OP(=O)(O)OP(=O)(O)O)[C@@H](O)[C@H]3O)c2n1
inactive: [1] | [2] | [3] | [4] | [5]

N[C@@H](Cn1ccc(=O)c(O)c1)C(=O)O
inactive: [1] | [2] | [3] | [4] | [5]

CN=c1nc(-c2ccccc2)n(-c2ccccc2)s1
not listed: [6] | [7]
inactive: all other assays above

OC[C@H]1O[C@@H](n2cnc3c(NC4CCCCC4)ncnc32)[C@H](O)[C@@H]1O
inactive: [1] | [2] | [3] | [4] | [5]

CCCCCCC(=O)OC1CC(C)(C)NC(C)(C)C1
not listed: [6] | [8] | [9]
inactive: all other assays above

C[C@H]1CC2C3CCC4=CC(=O)C=C[C@]4(C)[C@@]3(Cl)[C@@H](O)C[C@]2(C)[C@@]1(O)C(=O)CO (stereo not given in full)
inactive: [1] | [2] | [3] | [4] | [5]
